# Bioassay records from PubChem BioAssay.
# Shown are actives, neighbours in structure and some others; about 5.4% of the full set was active somewhere.
# HPGD inh: blocks human HPGD enzyme activity; P15428; actives 4.3% (n = 150,000); AID 894; Potency, µM, inactives show top-dose activity change, negative = inhibition, actives largely listed as inhibitors; purified HPGD, NADH fluorescence kinetic, PGE2 substrate; active means well fitted inhibition curve with a large enough effect, not every such curve was filed as active; inconclusive means small, poorly fitted or top-dose-only effect, or another doubt; inactive means no such curve, though single readings can be large or run the other way; further: potency means the concentration at half of the fitted maximal effect
#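 NADH formation kinetics: reaction with 30 uM PGE2 and 1 mM NAD+ (final), 20 nM enzyme, Tris-HCl pH 8 with Tween 20, after 15 min compound preincubation at room temperature. Fluorescence change, last versus first of five reads.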
# PNC inhibitor: inhibitors of perinucleolar compartment assembly | PC3M PTB-GFP, PNC prevalence imaging, 16 h; active compounds read low | activity change (PNC), negative = inhibition, % at 10 µM | actives 3.1% (n = 140,000) | AID 2417;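 active means readout at or below -70, meaning at least 70% loss of cells showing the perinucleolar compartment, a nuclear body marking cancer cells; inconclusive means readout between -30 and a set limit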;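 further: plate controls were DMSO wells for no effect and camptothecin positive control wells for full effect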
#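 PC3M cells stably expressing PTB-GFP, 750–1000 cells/well, treated 16 h at 37 °C with compound (23 nl of library stock), in duplicate. After paraformaldehyde fixation and Hoechst stain, imaged at 20x; PNC prevalence scored by image analysis.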
# 12-hLO inh: inhibitors of human 12-lipoxygenase (ALOX12) | actives 0.12% (n = 150,000) | purified 12-hLO, xylenol orange hydroperoxide absorbance | P18054 | Potency, µM (highest dose often 57.1 µM), for inactives: top-dose activity change, negative = inhibition, usual class: inhibitors; further: potency means the concentration at half of the fitted maximal effect; nearly all actives have a fitted effect of over 55% in size
#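 Hydroperoxide formation by human 12-lipoxygenase from 40 uM arachidonic acid was followed colorimetrically via ferric-xylenol orange complex, using the 573/405 nm absorbance ratio. Enzyme concentration was 150 nM, with 30 min reaction at room temperature.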
# IMPase cell inh: membrane-permeable compound that blocks inositol monophosphatase. AID 901. 120,000 tested, under 10 active. CHO-M1 cells, IP1 accumulation, HTRF TR-FRET ratio. inhibition (IP1 accumulation), % at 46.1 µM; active means well fitted curve in the direction sought with a large enough effect in the signal ratio, not every such curve was filed as active; inconclusive means small, poorly fitted or top-dose-only effect, or a change in a side signal; inactive means no such curve, though single readings can be large or run the other way; the % refers to the signal ratio;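 further: cells stimulated with carbachol in lithium chloride buffer; plate controls were DMSO basal wells for no effect and reference inhibitor wells for full effect; higher means more IMPase inhibition seen as more IP1 and lower FRET ratio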
#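 CHO-M1, 2000 cells/well, cultured 16–30 h; cpd up to 46 uM; carbachol (50 uM solution, stimulation buffer w/ 50 mM LiCl, pH 7.4), 30 min 37C; IP-One TR-FRET, 10 min RT; Ex 320/Em 665, 620; Hill-fit AC50.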
# IMPase Li inh: IMPase inhibition in cells with lithium potentiation; CHO-M1 cells, IP1 TR-FRET (IP-One), carbachol + lithium; Potency, µM (top dose mostly 59.4 µM), for inactives: at the highest dose activity, negative = IMPase inhibition, most hits filed as inhibitors; actives 0.35% (n = 210,000); AID 1457;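 further: IP1 builds up when IMPase is blocked and the TR-FRET signal falls; potency means the concentration at half of the fitted maximal effect; plate controls were basal vehicle for no effect and high inhibitor control for full effect; nearly all actives have a fitted effect of over 50% in size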
#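 Test compounds were applied to CHO-M1 cells previously cultured for 16–30 h at 2000 per well. A small lithium amount accompanied them; after 30 min at 37C, IP1 was quantified by TR-FRET.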
# 15-hLO-2 inh: 15-hLO-2 (ALOX15B) enzyme inhibition; O15296; purified 15hLO-2, xylenol orange hydroperoxide absorbance; Potency, µM (doses to about 57.1 µM), without a hit: at the highest dose activity change, negative = inhibition, hits mostly inhibitors; actives 0.56% (n = 110,000); AID 881; further: potency means the concentration at half of the fitted maximal effect; nearly all actives have a fitted effect of over 60% in size
# Target sequence (O15296 whole entry, looked up): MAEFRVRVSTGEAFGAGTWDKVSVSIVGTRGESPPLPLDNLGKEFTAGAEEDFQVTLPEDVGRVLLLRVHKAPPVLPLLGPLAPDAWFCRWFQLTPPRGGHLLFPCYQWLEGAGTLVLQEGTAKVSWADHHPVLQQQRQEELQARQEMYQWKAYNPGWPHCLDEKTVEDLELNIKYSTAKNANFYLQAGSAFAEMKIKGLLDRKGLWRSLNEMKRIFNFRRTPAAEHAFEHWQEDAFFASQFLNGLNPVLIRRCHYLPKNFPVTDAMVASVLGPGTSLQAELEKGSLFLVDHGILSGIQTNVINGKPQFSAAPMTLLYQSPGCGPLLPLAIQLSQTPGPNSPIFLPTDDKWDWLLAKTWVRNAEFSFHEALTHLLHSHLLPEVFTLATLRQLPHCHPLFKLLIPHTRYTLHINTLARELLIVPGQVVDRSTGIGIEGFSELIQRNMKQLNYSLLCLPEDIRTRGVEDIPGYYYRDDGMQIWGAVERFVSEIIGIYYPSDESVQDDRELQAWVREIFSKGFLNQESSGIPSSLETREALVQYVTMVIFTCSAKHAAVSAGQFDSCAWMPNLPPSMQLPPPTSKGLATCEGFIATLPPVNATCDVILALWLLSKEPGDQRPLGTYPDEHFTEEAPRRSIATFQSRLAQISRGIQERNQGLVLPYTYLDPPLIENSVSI
#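 Purified human 15hLO-2 (50 nM) preincubated 15 min with compound, then 45 uM arachidonic acid for 90 min at RT in 25 mM Hepes pH 7.5, 0.01% Triton X-100. Hydroperoxide detected by Fe-xylenol orange; 573/405 nm absorbance ratio.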
# * marks the source's active call; other numbers are inactive results; ? = inconclusive; / = not tested or not shown; [ ] = remark or other dose. Unless noted, the call rests on the fitted dose curve; in most records, active means well fitted curve in the direction sought with a large enough effect; inconclusive means small, poorly fitted or top-dose-only effect, or another doubt; inactive means no such curve, though single readings can be large; an effect the other way counts as inactive or inconclusive. Unless noted, on the % scale 0 is the no-effect control and ±100 the full control effect.
SMILES,HPGD inh,PNC inhibitor,12-hLO inh,IMPase cell inh,IMPase Li inh,15-hLO-2 inh
Cc1c(C(=O)N2CCCCC2)sc(NC(=O)C(C)C)c1C#N,13µM*,22,-1%,-9,2%[38.3 µM],7%
Cc1ccc(NCc2nnc(SCC(=O)c3ccccc3)o2)c(C)c1,-5%,-16,-11%,?,-20%[38.3 µM],1%
COC(=O)c1c(NC(=O)c2ccco2)sc2c1CCC2,?,-24,-14%,4,5%[38.3 µM],-27%
C=CCN1c2ccccc2[C@]23C[C@@H](C(=O)OC)N(C(=O)COCc4ccccc4)C2=NC(C(=O)OC)=C(C(=O)OC)[C@H]13,0%,/,4%[11.4 µM],/,5%,/
CC1CCCCC1NC(=O)COC(=O)c1ccc2c(c1Cl)C(=O)c1ccccc1C2=O (stereo not given),16µM*,8,-1%,/,-2%,/
CSc1ncccc1C(=O)OCc1ccc(COC(=O)c2cccnc2SC)cc1,-9%,-108*,6%,-11,-8%[38.3 µM],3%
CN1CCc2c(sc3c2C(=O)NC(c2cn(Cc4ccccc4)c4ccccc24)N3)C1 (stereo not given),?,-103*,4%,-2,14%[38.3 µM],66%
COc1ccccc1C(=O)O/N=C(\N)c1ccccc1Cl,28µM*,-2,0%,/,-7%,/
NS(=O)(=O)c1cccc2c1c([N+](=O)[O-])cc1[nH]c(=O)c(=O)[nH]c12,16µM*,/,-9%,21,22%,-2%
FC(F)(F)c1nc(NCC2CCCO2)c2nnn(Cc3ccccc3Cl)c2n1 (stereo not given),/,/,/,/,11%,/
Cn1ncc(Br)c1C(=O)NC(=S)N1CCN(c2ccccn2)CC1,-10%,25,-1%,/,0%,/
COCC(=O)Nc1ccc(S(=O)(=O)NCCc2ccccc2)cc1,-8%,-107*,-2%,1,13%[38.3 µM],-4%
O=C(CSc1nc2ccc(S(=O)(=O)N3CCOCC3)cc2[nH]1)N1CCOCC1,3.5µM*,24,0%,4,3%[38.3 µM],-15%
CS(=O)(=O)N1CCC2(CCN(c3ccccn3)CC2)CC1,-20%,/,5%,/,14%,-25%
CC(C)(C)c1ccc(-c2nc(S(=O)(=O)c3ccccc3)c(N3CCOCC3)o2)cc1,/,/,/,3,/,/
CCCn1c(-c2cccc([N+](=O)[O-])c2)nc2c1c(=O)[nH]c(=O)n2Cc1ccccc1,-16%,-21,-2%,7,-2%,/
NC(=O)c1c(NC(=O)C2CCCO2)sc2c1CCCC2 (stereo not given),8.9µM*,?,-3%,-8,-9%,/
O=P(CO)(Cc1ccccc1)Cc1ccccc1,16µM*,?,9%,5,-10%[38.3 µM],-5%
COC(=O)C1=C(C)NC(C)=C(C(=O)OCCN(C)Cc2ccccc2)[C@@H]1c1cccc([N+](=O)[O-])c1,/,/,-5%,17,/,28%
COc1cccc2cc(/C(C)=N/Nc3nc(-c4cc(C)ccc4C)cs3)c(=O)oc12,32µM*,8,1%,-10[1.84 µM],49%[38.3 µM],-10%[11.4 µM]
COc1ccccc1CNC(=O)c1cccc(N(C)C)c1,-27%,59,-2%,-2,30%[38.3 µM],?
CN1C(=O)/C(=C/c2ccccc2OCc2ccccc2)NC1=S,11µM*,?,0%,/,25%,/
CC1(C)CCCN(C(=O)c2ccc3c(c2NCCO)C(=O)c2ccccc2C3=O)C1,16µM*,17,-1%,/,-4%,/
O=C(O)CCn1nnc(-c2cccs2)n1,0%,-105*,3%,-18,-5%[38.3 µM],1%
CC1=NN(c2ccccc2)C(=O)[C@@H]1N=Nc1ccc(S(N)(=O)=O)cc1,-8%,/,4%[11.4 µM],/,6%,-10%[11.4 µM]
CCCCn1c(SCC(=O)c2ccccc2)nc2sc3c(c2c1=O)CCCC3,/,/,/,-6,/,/
O=c1cc(CSc2nc3ccccc3[nH]2)c2ccccc2[nH]1,7.9µM*,?,-1%,0,33%[38.3 µM],4%
COc1ccc(C2CC(=O)N3CN(c4ccccc4F)CSC3=C2C#N)cc1OC (stereo not given),?,16,-19%,-14,12%[38.3 µM],?
CC1Cn2c(nnc2-c2cccc(Cl)c2)S1 (stereo not given),-29%,-17,2%,-14,3%,/
